About 79,000 compounds went through this panel and 15% of them were active in at least one assay; those are over-represented in the sample as a whole. A number with no mark means an inactive call. Active and inactive are the calls of the source. Rule as the data show it: active = growth inhibition above about 70%; inactive = the rest.
Experiments:
[1] = NCI Yeast Anticancer Drug Screen. Data for the rad50 strain (AID 155);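 also: 0% = growth of vehicle-only cultures of the same strain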; details: S. cerevisiae rad50 strain growth inhibition, stronger effect = higher value
In short: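 Yeast carrying a defined DNA repair defect were exposed to test compounds, and growth was compared with vehicle-treated controls to give percent inhibition.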

[2] = NCI Yeast Anticancer Drug Screen. Data for the mec2-1 strain (AID 157); details: S. cerevisiae mec2-1 strain, stronger effect = higher value
In short: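 Yeast mec2-1 mutant treated with compound. Readout: growth inhibition vs vehicle controls.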

[3] = NCI Yeast Anticancer Drug Screen. Data for the sgs1 mgt1 strain (AID 161);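 also: 0% = growth of cultures given vehicle only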; details: S. cerevisiae sgs1 mgt1 strain, stronger effect = higher value
In short: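 Read-out: growth inhibition vs vehicle controls. Cells: mutant yeast strain deficient in DNA damage repair.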

[4] = NCI Yeast Anticancer Drug Screen. Data for the cln2 rad14 strain (AID 165);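 also: 0% = growth equal to vehicle treated cultures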; details: S. cerevisiae cln2 rad14 strain, stronger effect = higher value
In short: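 cln2 rad14 yeast strain; compound exposure; growth inhibition read vs vehicle controls.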

[5] = NCI Yeast Anticancer Drug Screen. Data for the bub3 strain (AID 167); details: S. cerevisiae bub3 mutant strain, stronger effect = higher value
In short: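 Compounds were applied to a genetically altered yeast strain carrying a cell-cycle control defect. Growth inhibition was scored against vehicle-treated controls.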

[6] = NCI Yeast Anticancer Drug Screen. Data for the mlh1 rad18 strain (AID 175); details: S. cerevisiae mlh1 rad18 strain growth inhibition, stronger effect = higher value
In short: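 Yeast w/ defined DNA-repair lesions; compound exposure; growth vs vehicle controls → % inhibition.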

[7] = at 5.0 µM (retest, dose inferred, filed as 0.5)
[8] = at 50.0 µM (retest, dose inferred, filed as 5.0)

Row | Compound | growth inhibition [1, 7] | growth inhibition [1, 8] | growth inhibition ([1]; at 50.0 µM) | growth inhibition [2, 7] | growth inhibition [2, 8] | growth inhibition ([2]; at 50.0 µM) | growth inhibition [3, 7] | growth inhibition [3, 8] | growth inhibition ([3]; at 50.0 µM) | growth inhibition [4, 7] | growth inhibition [4, 8] | growth inhibition ([4]; at 50.0 µM) | growth inhibition [5, 7] | growth inhibition [5, 8] | growth inhibition ([5]; at 50.0 µM) | growth inhibition [6, 7] | growth inhibition [6, 8] | growth inhibition ([6]; at 50.0 µM)
1 | Cc1cc(C(O)(c2cc(C)c(O)c(C(=O)O)c2)c2cc(C)c(O)c(C(=O)O)c2)cc(C(=O)O)c1O | 2% | -5% | 12.4% | 2% | -11% | -18% | 0% | 1% | 5.35% | 6% | -5% | 21.9% | -43% | -3% | -11.7% | 2% | -9% | 10.3%
2 | O=C1C(Cl)=C(c2ccccc2)C1Cl (stereo not given) | 97% (active) | 100% (active) | 99.2% (active) | 98% (active) | 99% (active) | 99.5% (active) | 99% (active) | 100% (active) | 99.7% (active) | 98% (active) | 99% (active) | 99.5% (active) | 96% (active) | 99% (active) | 99.5% (active) | 99% (active) | 99% (active) | 99.2% (active)
3 | O=C1CN=C(c2ccccc2)N(c2ccccc2)N1 | -1% | 96% (active) | 94% (active) | -6% | 97% (active) | 96.5% (active) | -15% | 96% (active) | 94.5% (active) | 2% | 93% (active) | 85% (active) | 8% | 97% (active) | 94.7% (active) | -1% | 94% (active) | 94.4% (active)
4 | CC1(C)CCC2(C(=O)O)CCC3(C)C(=CCC4C5(C)CC(O)C(O)C(C)(C(=O)O)C5CCC43C)C2C1 (stereo not given) | 99% (active) | 99% (active) | 91.9% (active) | 99% (active) | 99% (active) | 94.6% (active) | 99% (active) | 99% (active) | 93.2% (active) | 99% (active) | 99% (active) | 92.5% (active) | 99% (active) | 99% (active) | 92.4% (active) | 99% (active) | 99% (active) | 91.9% (active)
5 | O=S(=O)(Nc1ccccc1)c1ccccc1C(O)(c1ccccc1)c1ccccc1 | 6% | 71% (active) | 93.6% (active) | -15% | 94% (active) | 73.1% (active) | -179% | 48% | 92.1% (active) | -2% | 82% (active) | 85.2% (active) | 15% | 96% (active) | 81.2% (active) | -21% | 92% (active) | 95.5% (active)

— PubChem BioAssay (NCI)
